Results taken from PubChem BioAssay (NCI).
About 83,000 compounds went through this panel and 20% of them were active in at least one assay; those are over-represented in the sample as a whole.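 How to read the values: 0–100, growth inhibition (40 = 60% inhibited); 0, no net growth; -100 to 0, cell death (-40 = 40% of starting cells died; -100 = all dead).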 Unmarked numbers belong to inactive results. Active and inactive are the calls of the source. Rule for the calls: active = growth percent below 10; inactive = the rest.

Experiments:
Experiment in all cases: NCI-60 one-dose screen, 48 h (100 = growth as untreated, 0 = no growth, -100 = all killed)
Details in all cases: 10 µM unless noted
T-47D breast = system: T-47D breast
BT-549 breast = system: BT-549 breast
MDA-MB-435 melanoma = system: MDA-MB-435 melanoma
SW-620 colon = system: SW-620 colon
MCF7 breast = system: MCF7 breast
HCT-116 colon = system: HCT-116 colon
HCC-2998 colon = system: HCC-2998 colon
KM12 colon = system: KM12 colon

| Compound | growth (T-47D breast) | growth (BT-549 breast) | growth (MDA-MB-435 melanoma) | growth (SW-620 colon) | growth (MCF7 breast) | growth (HCT-116 colon) | growth (HCC-2998 colon) | growth (KM12 colon) |
| --- | --- | --- | --- | --- | --- | --- | --- | --- |
| c1ccc(-c2oc(-c3ccccc3)c(CN3CCCCC3)c2CN2CCCCC2)cc1 | 8.84% (active) | 43.3% | 31.7% | 39.6% | 11.7% | 20.9% | -22.9% (active) | 22% |
| Cc1c[n+](Cc2ccc3ccccc3c2)cn1Cc1ccc2ccccc2c1 | -8.03% (active) | -2.98% (active) | -20.9% (active) | 36.8% | 18.5% | 23.2% | 14.8% | -44.7% (active) |
| COc1ccc(/C=C(\C#N)n2nnc3cc(F)c(F)cc32)cc1 | 23.1% | 32.2% | -54% (active) | 14.9% | 22.1% | 28% | 69.3% | 34% |
| C#Cc1c2c(c(OC)c3c1OCO3)[C@H]([C@H]1OC(=O)c3c1ccc(OC)c3OC)N(C)CC2 | 86.7% | 90% | 7.84% (active) | 84.5% | 55.5% | 89.8% | 86.4% | 59.9% |
| Cn1cc(-c2csc(-c3c[nH]c4ccccc34)n2)c2cnccc21 | -3.84% (active) | 78.7% | -72.5% (active) | -48% (active) | 16.7% | -59.7% (active) | 87% | 22.8% |
| O=C(/C=C/c1cccc(Cl)c1)c1cccc(OCCCOc2cccc(C(=O)/C=C/c3cccc(Cl)c3)c2)c1 | 90.4% | 90.2% | 102% | 90.7% | 20.8% | 37% | 109% | 96.8% |
| COc1ccc(C/C(C)=C(/c2ccc(OCCN(C)C)cc2)c2ccc(OC(=O)NCc3ccccc3)cc2)cc1 | 51.7% | 82.5% | 74.4% | 61.5% | 21.2% | 52.1% | 66.6% | 72.6% |
| COc1ccc(/C=C(\C#N)n2nnc3cc(Cl)ccc32)cc1 | 17.2% | -1.84% (active) | -61.6% (active) | 8.09% (active) | 1.74% (active) | -9.51% (active) | -30.2% (active) | 5.89% (active) |
| C[PH+](c1nc2ccccc2nc1[PH+](C)C(C)(C)C)C(C)(C)C.C[PH+](c1nc2ccccc2nc1[PH+](C)C(C)(C)C)C(C)(C)C.[Au+].[Cl-] (stereo not given) | -79.9% (active) | -74.4% (active) | -79.3% (active) | -100% (active) | -84.3% (active) | -100% (active) | -100% (active) | -99.3% (active) |
| N#Cc1ccc(O)c(C2=NCC(c3ccccc3)O2)c1 (stereo not given) | -5.7% (active) | 31.9% | 57.8% | 28.6% | 25.3% | 17.5% | 47.8% | 37.2% |
| COc1ccc(C2=C(Br)C(=O)c3nc(C)ccc3C2=O)cc1 | 72.8% | 93.4% | 103% | 27.2% | 74.7% | 74.1% | 104% | 91.9% |
| CCOC(=O)C/C(=N\Nc1cc(=O)[nH]c2ccc(Br)cc12)C(=O)OCC | 105% | 96.6% | 101% | 90.4% | 91.9% | 99.7% | 96.9% | 96% |
| C=C1C(=O)O[C@H]2[C@H]1CC/C(COC(=O)C(=O)c1cn(C)c3ccc(Cl)cc13)=C\CC[C@@]1(C)O[C@@H]21 | -55.6% (active) | -74.5% (active) | -81.3% (active) | -69.1% (active) | -54.3% (active) | -96.4% (active) | -80.3% (active) | -49.7% (active) |
| CCC(C(=O)[C@@H](C)[C@@H](O)[C@H](C)[C@@H]1O[C@@H]([C@@H](CC)C(=O)ONC(=O)c2ccccc2)CC[C@@H]1C)[C@H]1O[C@]2(C=CC(=O)[C@]3(CC[C@@](C)([C@H]4CC[C@](O)(CC)[C@H](C)O4)O3)O2)[C@H](C)C[C@@H]1C (stereo not given in full) | 21.4% | 6.21% (active) | 20.8% | 19.7% | 3.51% (active) | -36.9% (active) | 20.7% | 16.2% |
| CCc1ccc(CCCC(=O)O)cc1 | 98.8% | 101% | 103% | 108% | 93.6% | 98.1% | 117% | 106% |
| O=C1c2ccccc2-c2c1c1c(=O)[nH]c3ccccc3c1n2Cc1ccccc1 | 62.6% | 29.5% | 71.1% | 79.8% | 56.5% | 41% | 55.4% | 71.2% |
| COC(=O)/C=C1/SC(=Nc2cccc(OC)c2)N(CCc2c[nH]c3ccc(O)cc23)C1=O | 42.2% | 33.1% | 23.5% | 56.1% | 20.4% | 34.3% | 65.1% | 53.5% |
| N#Cc1ccc(O)c(C2=NCC(c3cccc(Oc4ccccc4)c3)O2)c1 (stereo not given) | -12.5% (active) | 30.6% | 35.2% | 25.6% | 21.4% | 16.9% | 43.7% | 21% |
| CCOC(=O)NC(C)C | 100% | 116% | 111% | 111% | 106% | 98.4% | 103% | 112% |
| COc1cc2c(cc1OCCCN1CCN(CCCOc3cc4c(cc3OC)C(=O)N3CC(F)(F)C[C@H]3C=N4)CC1)N=C[C@@H]1CC(F)(F)CN1C2=O | 34.5% | -7.9% (active) | 69% | -0.878% (active) | 25.5% | 62% | 60.5% | 62.3% |
| COc1ccc(CNc2c3ccccc3nc3ccccc23)cc1 | 44.9% | 80.1% | 40.2% | 25.6% | 12.6% | 9.53% (active) | 38.6% | 33.2% |
| O=C(C[C@]1(O)C(=O)Nc2ccccc21)c1cccc(C(F)(F)F)c1 | 87.9% | 97.6% | 103% | 91.9% | 81.2% | 95.5% | 107% | 87.6% |
| CCC1=C[C@@H]2C[C@]3(C(=O)OC)c4[nH]c5ccccc5c4CC[N@+](CC(=O)Nc4cc5c(cc4OC)N(C)[C@H]4[C@@](O)(C(=O)OC)[C@H](OC(C)=O)[C@]6(CC)C=CCN7CC[C@]54[C@@H]76)(C2)[C@H]13 | 105% | 111% | 105% | 100% | 103% | 102% | 110% | 104% |
| Cc1cn(-c2cc(NC(=O)c3cccc(C#Cc4cccc5[nH]nc(N)c45)c3)cc(C(F)(F)F)c2)cn1 | 39.2% | 30.3% | 36.1% | 44.1% | 34.2% | 23.5% | 39.1% | 20.6% |
| [O-]/[N+](=C\c1ccc(-n2cc(Cc3ccccc3Cc3cn(-c4ccc(/C=[N+](/[O-])c5ccccc5)cc4)nn3)nn2)cc1)c1ccccc1 | 93.8% | 83.3% | 109% | 102% | 90.6% | 91.2% | 104% | 98.8% |
| C=C1CC[C@@H]2[C@](C)(COC(C)=O)[C@H](OC(C)=O)CC[C@@]2(C)[C@@H]1CC(Nc1ccc(S(=O)(=O)Nc2ncccn2)cc1)C1=CCOC1=O (stereo not given in full) | 42.3% | -32% (active) | -14.8% (active) | -70% (active) | -19.6% (active) | -55% (active) | 32% | -13.2% (active) |
| CCOC(=O)[C@@H]1CSC(CC)=C(C(=O)O)N1 | 87.3% | 101% | 109% | 105% | 108% | 94.1% | 111% | 114% |
| CC(C)(Sc1cc(C(C)(C)C)c(OC(=O)CCCC(=O)O)c(C(C)(C)C)c1)Sc1cc(C(C)(C)C)c(OC(=O)CCCC(=O)O)c(C(C)(C)C)c1 | 49.5% | 39.8% | 27.8% | 41.4% | 30% | 15.9% | 22.1% | 10.9% |
| COC1/C=C/OC2(C)Oc3c(C)c(O)c4c(O)c(c(/C=N/Nc5ccc([N+](=O)[O-])cc5[N+](=O)[O-])c(O)c4c3C2=O)NC(=O)C(C)=C/C=C/C(C)C(O)C(C)C(O)C(C)C(OC(C)=O)C1C (stereo not given) | -31.2% (active) | 13.7% | 3.5% (active) | -41.2% (active) | 36.6% | -46.7% (active) | -14.1% (active) | 9.93% (active) |
| C[C@@H](CO)[C@@H]1CCC=C2CC[C@]3(C)[C@H](CC[C@@H]4[C@@]5(C)CCCNC(C)(C)[C@@H]5CC[C@]43C)[C@H]21 | 58.9% | 81.5% | 7.57% (active) | -72.1% (active) | 7.68% (active) | -20.3% (active) | -61.5% (active) | 4.99% (active) |
